Each structure is given as a SMILES string. Screen size: about 340,000 compounds; about 1,400 (0.41%) were called active. Roughly 4% stayed inconclusive and do not appear here. Many of the other results were omitted from the sample, so actives are more common in it than they were. A number with no mark means an inactive call. Calls come from the whole dose curve; cell line not stated here.
% is set by controls: 0 for no effect and ±100 for the full control effect; potency is the fitted concentration of half-maximal effect.

This experiment in a line: qHTS for Antagonists of gsp, the Etiologic Mutation Responsible for Fibrous Dysplasia/McCune-Albright Syndrome: qHTS. Note: nearly all actives have a fitted effect of over 65% in size. The conditions noted are these: gsp-mutant cells, cAMP HTRF, 30 min; series mostly up to 76.9 µM; activity change, negative = inhibition: at the top concentration. From the text:
McCune-Albright syndrome (MAS) is a rare disease caused by somatic mutations in Gsgsp), a widely expressed protein central in signal transduction from G-coupled protein receptors (GPCRs). The disease symptoms are diverse, owing to the fact that the patients are mosaics with varying degrees of tissue involvement. Greater than 90% of the mutations in Gs in MAS occur at the R201 position and are equally divided between R201H and R201C. The R201 residue is central in the intrinsic GTPase activity of Gs and the H and C mutations lead to loss of, or impairment of, the GTPase activity. The intrinsic GTPase activity is necessary to terminate the interaction between Gs and adenylate cyclase, and to terminate the cAMP-mediated signaling of the given GPCR pathway. Thus, these activating mutations lead to ligand-independent activation of GPCR pathways. The tissue phenotype is determined by the role of Gs in the function of a given cell, and excess Gs/cAMP signaling in that cell. For example, pituitary somatotrophs overproduce growth hormone in a growth hormone releasing hormone-independent fashion, and gigantism/acromegaly ensues. Skeletal stem cells in the bone marrow behave as if they are under constant parathyroid hormone stimulation and fail to differentiate into osteoblasts and osteocytes, and proliferate as immature osteogenic cells and lead to the marrow fibrosis of fibrous dysplasia of bone. The goal of this project is to identify molecules with inhibitory activity at gsp mutations that will not only allow for in-depth study of the underlying molecular and cellular pathophysiology, but also serve as compounds from which drugs to treat FD/MAS can be developed NIH Chemical Genomics Center [NCGC] NIH Molecular Libraries Probe Centers Network [MLPCN] MLPCN Grant: IRP-FT-DE-2011-01 Assay Submitter (PI): Michael Collins, NIDCR
1.#Seed 2000 cells/well in 6 ul DMEM 10% FBS, 1% Pen/Strep, 0.5 mg/ml G418 2.#Incubate 16-24 hr at 37C, 5% CO2, 95% humidity 3.#Aspirate leaving 1 ul residual volume 4.#Dispense 5 ul/well DPBS + 1 mM CaCl2, 0.5 mM MgCl2, 0.05% BSA, 0.005% Tween 20 5.#Aspirate leaving 2 ul residual volume 6.#Dispense 23 nl/well compounds in DMSO 7.#Dispense 1 ul/well 300 uM Ro-20174 in DMEM 10% FBS 8.#Incubate 30 min at 37C, 5% CO2, 95% humidity 9.#Dispense 1.5 ul/well HTRF reagent: cAMP-d2 in lysis buffer 10.#Dispense 1.5 ul/well HTRF reagent: anti-cAMP antibody-K in lysis buffer 11.#Incubate 30 min at room temperature 12.#Detect HTRF signal using EnVision plate reader
In general terms: In qHTS, concentration-response curves come from the screen itself.
`CCN1C[C@@H]2[C@@H]3C(=O)N(Cc4ccccc4)C(=O)[C@@H]3[C@](C)(C1=O)N2C(=O)c1ccc(C(C)(C)C)cc1`: the “activity change, negative = inhibition” value is 0.48%.

With `O=C(c1ccc(N2CCOCC2)c([N+](=O)[O-])c1)N1CCN(c2ccccc2F)CC1`, the “activity change, negative = inhibition” value is -2.65%. The same measure, in the same setting: to `c1ccc(-c2c[nH]c(-c3ccccc3)c2)cc1` belongs -13.3%; to `Cc1onc(-c2c(F)cccc2Cl)c1C(=O)Nc1cccc(S(=O)(=O)N2CCCCC2)c1`, -15.9%; to `Cc1ccc(/C=C2\SC(=S)N(CCC(=O)Nc3ccc(O)cc3)C2=O)cc1`, 4.75%. On to `CC(=O)C12CC(C)=C(C)CC1CC1C3CCC4=CC(=O)CCC4(C)C3CCC12C` (stereo unspecified), for which the “activity change, negative = inhibition” value is -11.6%. For `Cc1nn(Cc2ccc(F)cc2)c(C)c1NC(=O)c1cccnc1Cl`, the “activity change, negative = inhibition” value is -12.7%. Still for that read-out and setting: to `COC1C(CO)OC(n2cnc3c(=S)nc(N)[nH]c32)C1O` (stereo unspecified) belongs -0.246%. Same read-out and setting: to `S=C(Nc1ccccc1)Nc1ccc2ccccc2c1` belongs 2.23%.

For the compound `O=C1[C@@H]2C(c3cccnc3)=NO[C@@H]2C(=O)N1c1ccc(Cl)cc1Cl`, the Potency is 11.2 µM (active). For `CS(=O)(=O)c1ccc2nc(NC(=O)c3ccc(Cl)nc3)sc2c1`, the Potency was 31.6 µM (active).

For `O=C(CCCN1C(=O)/C(=C/c2ccccc2)SC1=S)Nc1ccc(O)cc1`, the “activity change, negative = inhibition” value is -13.4%. The same measure, in the same setting: with `Cc1ccc(S(=O)(=O)N2CCN(C(=O)c3cc(S(=O)(=O)N4CCOCC4)ccc3F)CC2)cc1` the figure was 6.87%; with `COc1cc(NC(=O)C2=CC(c3ccco3)=NS(=O)(=O)N2C)cc(OC)c1OC`, -2.3%.

Take `CNN/C(N=Cc1ccc([N+](=O)[O-])s1)=N\S(=O)(=O)c1cc(C)c(Cl)cc1SCc1ccccc1`: the “activity change, negative = inhibition” value was 7.48%. Consider `C=CCSc1nsc(NC(=O)Nc2cccc(C(C)=O)c2)n1`, for which the Potency is 28.2 µM (active). Take `O=C1OC(Oc2ccc(Br)cc2)(c2ccccc2)c2ccccc21` (stereo unspecified): the “activity change, negative = inhibition” value was -18%.

Turning to `COc1cccc(C(=O)OCC(=O)c2[nH]c(C)c(C(C)=O)c2C)c1`, the “activity change, negative = inhibition” value is 9.61%. Still for that read-out and setting: to `CCCCN1CC(COc2ccccc2)Oc2cccc(F)c2S1(=O)=O` (stereo unspecified) belongs -12.9%. For the compound `O=C(NN=CC=Cc1ccccc1)C(O)C(O)C(=O)NN=CC=Cc1ccccc1` (stereo unspecified), the “activity change, negative = inhibition” value was 8.92%. Take `CC(=O)c1ccc(NC(=O)C(C)OC(=O)c2ccc(NS(=O)(=O)c3ccc4[nH]c(=O)[nH]c4c3)cc2)cc1` (stereo unspecified): the “activity change, negative = inhibition” value is 3.15%. The same measure, in the same setting: with `Cc1noc(C)c1NC(=O)Nc1ccc2c(c1)C(=O)N([C@H](C)CO)C[C@H](C)[C@@H](CN(C)C(=O)Nc1ccccc1)O2` the figure was -0.581%. Take `Cc1ccc(-c2nn(-c3ccccc3)cc2/C=C2\SC(=S)N(CCCCCC(=O)O)C2=O)o1`: the Potency was 15.8 µM (active). With `COc1ccc(Cl)cc1C=CC=Nc1ccc(S(N)(=O)=O)cc1`, the “activity change, negative = inhibition” value was 0.98%. With `CC(=O)N1CCc2ccc(N)cc21`, the “activity change, negative = inhibition” value was -6.4%.

For the compound `COc1ccc(/C=C2\SC(=S)N(CCCC(=O)NC3CCCC3)C2=O)cc1OC`, the “activity change, negative = inhibition” value was -9.03%. Take `COc1cccc(C(=O)Nc2nnc(S(=O)(=O)N3CCCCC3)s2)c1`: the “activity change, negative = inhibition” value is -14.2%. As for `CC(=O)Nc1ccc(NC(=O)CSc2nnc(C3CC3)n2-c2ccccc2)cc1`, the “activity change, negative = inhibition” value is 18.3%.

For the compound `CCCc1ccc(-c2c(C)sc(NC(=O)c3ccnn3C)c2C#N)cc1`, the Potency is 20 µM (active). `COc1ccc(S(=O)(=O)N2CCc3ccccc32)cc1C(=O)Nc1cc(S(C)(=O)=O)ccc1Cl`: the “activity change, negative = inhibition” value was -27.5%. On the same count and under the same terms, with `Cc1cc(C(=O)Nc2c(C)nn(Cc3ccccc3)c2C)on1` the figure was 7.49%. Take `O=C(CCC(=O)N1CCN(S(=O)(=O)c2ccc(Cl)cc2)CC1)NCc1cccc(C(F)(F)F)c1`: the Potency was 35.5 µM (active). `Cc1[nH]n(-c2cccc(Cl)c2)c(=O)c1-c1ccc(Cl)cc1`: the Potency was 28.2 µM (active). For `Cc1nn2cc(-c3ccc(Cl)cc3)cnc2c1Br`, the Potency was 8.91 µM (active). As to `O=C(Nc1ccccc1)c1ccccc1NC(=O)C(F)(F)F`, the Potency is 31.6 µM (active). `CN1CCOC1c1ccc(C2OCCN2C)cc1` (stereo unspecified): the “activity change, negative = inhibition” value was -2.61%.

Turning to `CCCCN1CC(COCc2ccccc2)OCCS1(=O)=O` (stereo unspecified), the “activity change, negative = inhibition” value was 12.5%. For `O=C(Nc1nncs1)c1cccc(S(=O)(=O)N2CCCCC2)c1`, the “activity change, negative = inhibition” value was -3.16%. On the same count and under the same terms, to `COc1cc(NC(=O)C2=CC(c3ccc(C)cc3)=NS(=O)(=O)N2C)cc(OC)c1OC` belongs -12.6%; to `O=C(CCCN1C(=O)/C(=C/c2cccs2)SC1=S)Nc1ccc(O)cc1`, -10.1%. Regarding `CCCCNC1(C#N)CCN(Cc2ccccc2)CC1`, the “activity change, negative = inhibition” value was -5.64%. On to `Cc1cc2ccccn2c1C(=O)c1cccc(F)c1`, for which the “activity change, negative = inhibition” value is 7.18%. The same measure, in the same setting: to `CC(=O)OCCC(C)C` belongs 9.48%. Still for that read-out and setting: with `Cc1ccc(S(=O)(=O)c2cc3c(=O)n4cccc(C)c4nc3n(CCc3ccccc3)c2=N)cc1C` the figure was 8.56%; with `COC(=O)Cc1nc2c(N)nc(N)nc2[nH]c1=O`, -0.61%.

Regarding `O=C(c1cccc(F)c1)N1CCN(c2ccc([N+](=O)[O-])c(N3CCCCC3)c2)CC1`, the “activity change, negative = inhibition” value was -11.9%. For `COc1ccc(/C=N/Nc2cc(N3CCOCC3)nc(C)n2)c(OC)c1`, the Potency was 35.5 µM (active).

On to `CCOC(=O)c1ccccc1OC(=O)Oc1ccccc1C(=O)OCC`, for which the “activity change, negative = inhibition” value is -13%. On to `O=C(NCc1ccccc1)c1cccc(NC(=O)C2CCCCC2)c1`, for which the “activity change, negative = inhibition” value is -0.777%. The same measure, in the same setting: with `COc1ccc(/C=C2\SC(=S)N(CC(=O)NNC(=O)c3ccncc3)C2=O)cc1` the figure was -14.4%. Same read-out and setting: to `CC(=O)NCCC(=O)Nc1nc(-c2ccc3c(c2)OCCO3)cs1` belongs 1.23%.

The record behind these values is PubChem BioAssay AID624288 (National Center for Advancing Translational Sciences (NCATS), 2012).
